Results taken from PubChem BioAssay (NCATS).
Results filed as inconclusive are left out. The source made the active and inactive calls. The call rests on the fitted dose curve; in most records, active means well fitted inhibition curve with a large enough effect; inconclusive means small, poorly fitted or top-dose-only effect; inactive means flat fitted curve, though single readings scatter.

Key:
Test in all cases: qHTS profiling for inhibitors of Plasmodium falciparum proliferation (AID 504749); further: nearly all actives have a fitted effect of over 60% in size
Settings in all cases: P. falciparum in erythrocytes, SYBR Green DNA, 72 h; series mostly up to 28.7 µM
[1] = system: ATS95
Method in brief: (§1)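 Three-day growth assay of blood-stage parasites in erythrocytes (0.3% parasitemia, 2.5% hematocrit) at 37 C, 5% CO2, quantified by SYBR Green DNA staining after overnight detergent lysis.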

[2] = system: C2A
Method in brief: as §1

[3] = system: CP211
Method in brief: as §1

[4] = system: CP215
Method in brief: as §1

[5] = system: CP217
Method in brief: as §1

[6] = system: CP256
Method in brief: as §1

[7] = system: CP262
Method in brief: as §1

[8] = system: CP265
Method in brief: as §1

[9] = system: CP266
Method in brief: as §1

[10] = system: CP269
Method in brief: as §1

[11] = system: CP325
Method in brief: as §1

[12] = system: CP329
Method in brief: as §1

[13] = system: DIV17
Method in brief: as §1

[14] = system: ECU
Method in brief: as §1

[15] = system: N140
Method in brief: as §1

[16] = system: P93_24
Method in brief: as §1

[17] = system: PAD
Method in brief: as §1

[18] = system: PC15
Method in brief: as §1

[19] = system: PC26
Method in brief: as §1

[20] = system: SC27B
Method in brief: as §1

Measured: Potency
Potency means the concentration at half of the fitted maximal effect.

C=C[C@@H]1CN2CC[C@H]1C[C@H]2[C@H](O)c1ccnc2ccccc12
active: [1] 447 nM | [2] 1.41 µM | [3] 953 nM | [4] 757 nM | [5] 1.26 µM | [6] 1.12 µM | [7] 379 nM | [8] 891 nM | [9] 1.51 µM | [10] 1.07 µM | [11] 675 nM | [12] 1.51 µM | [13] 379 nM | [14] 199 nM | [15] 794 nM | [16] 447 nM | [17] 501 nM | [18] 224 nM | [19] 426 nM | [20] 1 µM

C[C@@H](Cc1ccc(O)cc1)NC[C@@H](O)c1cc(O)cc(O)c1
inactive: [1] | [2] | [3] | [4] | [5] | [6] | [7] | [8] | [9] | [10] | [11] | [12] | [13] | [14] | [15] | [16] | [17] | [18] | [19] | [20]

O=C1C[C@@H]2OCC=C3CN4CC[C@]56c7ccccc7N1[C@@H]5[C@@H]2[C@H]3C[C@H]46 (tested in a mixture with another compound)
inactive: [18] | [19]

C[C@@H]1O[C@@H](O[C@H]2C[C@@H](O)[C@@]3(CO)[C@H]4[C@H](O)C[C@]5(C)[C@@H](C6=CC(=O)OC6)CC[C@]5(O)[C@H]4CC[C@@]3(O)C2)[C@@H](O)[C@H](O)[C@H]1O
inactive: [1] | [2] | [3] | [4] | [5] | [6] | [7] | [8] | [9] | [10] | [11] | [12] | [13] | [14] | [15] | [16] | [17] | [20]
